# Measured values published in the supplement of paper PMC11732987, “Enantioselective OTUD7B fragment discovery through chemoproteomics screening and high-throughput optimisation” (Communications Chemistry, 2025).
# Unmarked numbers belong to inactive results.
# How the values were obtained:
# Experiment in all cases: log2 ratio of Biotin-Ahx-Ub-VS probe labelling (fragment/DMSO); higher = less target engagement (more negative = stronger competition), active = hit call of the paper (q ≤ 0.05, log2 ratio ≤ -1)
# Conditions in all cases: compound concentration: 200 uM; treatment time: 3 h
# ALG13 = biological target: T1, ALG13 (UniProt Q9NP73)
# T1 sequence (whole entry): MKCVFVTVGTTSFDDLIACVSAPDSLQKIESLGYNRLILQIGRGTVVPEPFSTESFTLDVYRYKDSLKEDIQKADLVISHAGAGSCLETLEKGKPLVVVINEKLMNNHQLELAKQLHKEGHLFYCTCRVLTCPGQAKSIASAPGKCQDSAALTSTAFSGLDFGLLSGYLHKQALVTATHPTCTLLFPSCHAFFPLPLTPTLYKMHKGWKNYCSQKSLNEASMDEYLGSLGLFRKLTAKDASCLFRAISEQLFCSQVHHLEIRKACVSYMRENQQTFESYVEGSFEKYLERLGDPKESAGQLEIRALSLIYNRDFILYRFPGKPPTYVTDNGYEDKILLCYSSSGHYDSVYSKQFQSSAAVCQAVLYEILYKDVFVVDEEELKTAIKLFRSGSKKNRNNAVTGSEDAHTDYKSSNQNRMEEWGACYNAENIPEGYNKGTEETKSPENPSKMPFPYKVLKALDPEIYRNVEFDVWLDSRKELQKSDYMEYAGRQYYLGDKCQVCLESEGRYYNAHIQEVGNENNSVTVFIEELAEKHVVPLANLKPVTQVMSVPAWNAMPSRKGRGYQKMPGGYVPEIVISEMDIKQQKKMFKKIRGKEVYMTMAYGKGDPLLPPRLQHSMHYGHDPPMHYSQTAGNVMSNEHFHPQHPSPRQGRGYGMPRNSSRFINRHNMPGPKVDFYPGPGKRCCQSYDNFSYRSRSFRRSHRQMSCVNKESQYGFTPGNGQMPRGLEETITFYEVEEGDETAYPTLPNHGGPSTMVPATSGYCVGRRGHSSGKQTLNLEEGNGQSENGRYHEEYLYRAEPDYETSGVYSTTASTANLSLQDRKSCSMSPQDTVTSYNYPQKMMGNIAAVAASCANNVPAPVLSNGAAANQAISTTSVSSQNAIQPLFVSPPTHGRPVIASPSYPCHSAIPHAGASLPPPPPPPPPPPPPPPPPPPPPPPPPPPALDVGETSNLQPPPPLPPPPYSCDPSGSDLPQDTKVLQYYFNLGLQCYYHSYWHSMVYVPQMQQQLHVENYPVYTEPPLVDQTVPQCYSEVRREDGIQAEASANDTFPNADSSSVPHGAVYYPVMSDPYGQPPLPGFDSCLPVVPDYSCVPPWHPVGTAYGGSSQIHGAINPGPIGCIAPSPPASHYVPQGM
# How it was run: (§1)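 Fragment (200 µM) or vehicle was incubated for 3 h with triplicate HEK293T lysate samples of 495 µg, which were then treated with Biotin-Ahx-Ub-VS at 0.5 µM final for 1 h. Labelled DUBs were enriched on NeutrAvidin, digested with LysC and trypsin, and analysed by diaPASEF LC-MS/MS. Values are average log2 fragment/vehicle ratios from an unpaired t-test on global-median-normalised Spectronaut label-free quantities, using proteins with ≥2 unique peptides.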
# ATXN3 = ATXN3 (UniProt P54252)
# How it was run: as §1
# BAP1 = biological target: T2, BAP1 (UniProt Q92560)
# T2 sequence (whole entry): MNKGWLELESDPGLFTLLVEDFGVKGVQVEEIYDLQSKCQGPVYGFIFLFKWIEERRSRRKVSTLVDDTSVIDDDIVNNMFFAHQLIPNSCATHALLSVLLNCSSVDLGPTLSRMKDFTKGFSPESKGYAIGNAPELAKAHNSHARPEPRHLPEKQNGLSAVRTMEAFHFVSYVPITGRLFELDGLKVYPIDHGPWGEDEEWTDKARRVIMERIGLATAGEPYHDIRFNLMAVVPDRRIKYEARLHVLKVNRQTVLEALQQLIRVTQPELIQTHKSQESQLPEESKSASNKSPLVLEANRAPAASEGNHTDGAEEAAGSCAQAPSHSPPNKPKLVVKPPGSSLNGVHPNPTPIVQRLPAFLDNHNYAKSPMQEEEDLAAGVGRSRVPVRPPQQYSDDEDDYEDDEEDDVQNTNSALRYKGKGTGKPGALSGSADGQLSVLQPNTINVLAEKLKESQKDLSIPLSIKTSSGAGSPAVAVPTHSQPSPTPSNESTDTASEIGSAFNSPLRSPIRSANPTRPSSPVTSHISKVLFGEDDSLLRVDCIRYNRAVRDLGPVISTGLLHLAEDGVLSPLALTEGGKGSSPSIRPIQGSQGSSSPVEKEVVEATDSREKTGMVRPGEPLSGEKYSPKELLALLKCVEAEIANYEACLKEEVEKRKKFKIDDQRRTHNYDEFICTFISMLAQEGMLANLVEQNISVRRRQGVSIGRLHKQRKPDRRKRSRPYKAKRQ
# How it was run: as §1
# EIF3F = EIF3F (UniProt O00303)
# How it was run: as §1
# EIF3H = EIF3H (UniProt O15372)
# How it was run: as §1
# FAM105A = biological target: T3, FAM105A (UniProt Q9NUU6)
# T3 sequence (whole entry): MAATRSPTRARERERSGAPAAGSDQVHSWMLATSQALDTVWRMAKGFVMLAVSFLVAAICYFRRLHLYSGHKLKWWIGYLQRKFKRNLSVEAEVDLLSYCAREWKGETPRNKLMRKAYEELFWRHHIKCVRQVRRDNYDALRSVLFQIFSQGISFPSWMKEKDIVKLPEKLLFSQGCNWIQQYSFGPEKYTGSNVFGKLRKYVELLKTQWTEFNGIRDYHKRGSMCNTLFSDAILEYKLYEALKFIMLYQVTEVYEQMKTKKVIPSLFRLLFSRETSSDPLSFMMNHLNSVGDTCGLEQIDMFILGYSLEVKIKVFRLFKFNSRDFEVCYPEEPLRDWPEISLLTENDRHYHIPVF
# How it was run: as §1
# OTUB1 = OTUB1 (UniProt Q96FW1)
# How it was run: as §1
# OTUD4 = biological target: T4, OTUD4 (UniProt Q01804)
# T4 sequence (whole entry): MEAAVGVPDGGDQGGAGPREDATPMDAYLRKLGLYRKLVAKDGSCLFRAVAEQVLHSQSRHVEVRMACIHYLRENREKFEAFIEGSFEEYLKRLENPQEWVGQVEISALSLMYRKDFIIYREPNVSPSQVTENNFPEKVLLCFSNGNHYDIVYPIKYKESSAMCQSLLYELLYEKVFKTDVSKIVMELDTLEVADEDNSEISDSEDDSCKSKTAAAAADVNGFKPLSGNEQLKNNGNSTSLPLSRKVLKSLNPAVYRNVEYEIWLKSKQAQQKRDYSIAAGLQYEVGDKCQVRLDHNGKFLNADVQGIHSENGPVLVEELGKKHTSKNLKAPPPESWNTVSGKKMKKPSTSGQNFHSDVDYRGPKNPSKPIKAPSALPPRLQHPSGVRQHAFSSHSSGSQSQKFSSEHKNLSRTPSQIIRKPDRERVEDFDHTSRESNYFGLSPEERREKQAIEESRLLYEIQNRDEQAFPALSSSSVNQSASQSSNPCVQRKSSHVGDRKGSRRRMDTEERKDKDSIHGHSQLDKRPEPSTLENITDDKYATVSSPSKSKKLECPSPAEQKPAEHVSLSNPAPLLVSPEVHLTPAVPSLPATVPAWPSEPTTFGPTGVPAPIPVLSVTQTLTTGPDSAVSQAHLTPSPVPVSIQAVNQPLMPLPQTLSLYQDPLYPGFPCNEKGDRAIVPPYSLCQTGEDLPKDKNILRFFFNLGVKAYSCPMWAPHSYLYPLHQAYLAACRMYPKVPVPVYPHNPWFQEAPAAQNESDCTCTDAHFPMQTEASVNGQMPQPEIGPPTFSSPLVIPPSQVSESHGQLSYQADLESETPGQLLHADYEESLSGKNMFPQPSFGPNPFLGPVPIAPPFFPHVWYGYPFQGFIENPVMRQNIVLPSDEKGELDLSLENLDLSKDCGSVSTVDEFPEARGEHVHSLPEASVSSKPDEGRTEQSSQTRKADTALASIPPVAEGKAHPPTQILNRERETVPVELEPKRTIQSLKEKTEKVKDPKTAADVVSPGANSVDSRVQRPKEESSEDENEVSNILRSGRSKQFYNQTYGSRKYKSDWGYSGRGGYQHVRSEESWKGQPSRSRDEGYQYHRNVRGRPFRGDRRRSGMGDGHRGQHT
# How it was run: as §1
# OTUD5 = biological target: T5, OTUD5 (UniProt Q96G74)
# T5 sequence (whole entry): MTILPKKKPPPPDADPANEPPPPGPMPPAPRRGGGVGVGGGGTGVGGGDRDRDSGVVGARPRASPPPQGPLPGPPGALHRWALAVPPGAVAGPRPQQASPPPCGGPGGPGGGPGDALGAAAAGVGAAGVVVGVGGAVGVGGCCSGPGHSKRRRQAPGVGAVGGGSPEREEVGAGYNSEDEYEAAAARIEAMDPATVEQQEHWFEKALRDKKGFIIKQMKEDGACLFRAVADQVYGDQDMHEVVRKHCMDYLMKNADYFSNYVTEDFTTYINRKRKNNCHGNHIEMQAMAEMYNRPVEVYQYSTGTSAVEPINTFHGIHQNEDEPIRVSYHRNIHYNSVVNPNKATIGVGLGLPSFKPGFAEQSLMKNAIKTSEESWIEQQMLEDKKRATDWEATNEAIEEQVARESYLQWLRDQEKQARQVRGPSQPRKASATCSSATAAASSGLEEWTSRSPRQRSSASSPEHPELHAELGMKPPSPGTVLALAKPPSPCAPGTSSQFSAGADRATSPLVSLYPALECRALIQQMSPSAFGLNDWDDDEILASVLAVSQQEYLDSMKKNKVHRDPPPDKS
# How it was run: as §1
# Chain of OTUB1 (Q96FW1 whole entry): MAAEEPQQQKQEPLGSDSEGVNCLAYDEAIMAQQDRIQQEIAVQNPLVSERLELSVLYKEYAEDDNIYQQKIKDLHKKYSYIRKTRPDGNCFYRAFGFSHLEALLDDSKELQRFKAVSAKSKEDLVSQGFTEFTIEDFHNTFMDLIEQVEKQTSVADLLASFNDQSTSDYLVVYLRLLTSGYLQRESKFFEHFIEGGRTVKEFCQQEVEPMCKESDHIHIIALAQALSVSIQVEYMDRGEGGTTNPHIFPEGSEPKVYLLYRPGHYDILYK
# Chain of ATXN3 (P54252 whole entry): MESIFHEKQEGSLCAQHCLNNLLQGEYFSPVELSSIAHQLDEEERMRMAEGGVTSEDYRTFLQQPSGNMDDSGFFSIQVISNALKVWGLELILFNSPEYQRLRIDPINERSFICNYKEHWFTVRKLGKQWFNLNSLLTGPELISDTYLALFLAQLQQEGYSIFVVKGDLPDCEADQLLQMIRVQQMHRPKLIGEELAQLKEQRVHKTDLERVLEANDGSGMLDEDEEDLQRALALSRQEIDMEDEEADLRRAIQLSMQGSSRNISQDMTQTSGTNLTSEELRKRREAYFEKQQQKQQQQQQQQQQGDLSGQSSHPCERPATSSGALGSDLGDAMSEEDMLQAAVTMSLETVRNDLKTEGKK
# Chain of EIF3F (O00303 whole entry): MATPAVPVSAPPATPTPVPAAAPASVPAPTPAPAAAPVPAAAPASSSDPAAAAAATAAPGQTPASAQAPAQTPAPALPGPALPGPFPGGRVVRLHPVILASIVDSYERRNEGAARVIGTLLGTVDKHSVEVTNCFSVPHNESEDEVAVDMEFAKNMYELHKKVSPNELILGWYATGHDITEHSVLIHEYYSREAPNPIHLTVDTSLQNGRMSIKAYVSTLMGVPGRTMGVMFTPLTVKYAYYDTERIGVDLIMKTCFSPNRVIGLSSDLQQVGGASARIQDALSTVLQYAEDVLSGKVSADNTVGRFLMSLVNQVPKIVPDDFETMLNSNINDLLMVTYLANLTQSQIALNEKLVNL
# Chain of EIF3H (O15372 whole entry): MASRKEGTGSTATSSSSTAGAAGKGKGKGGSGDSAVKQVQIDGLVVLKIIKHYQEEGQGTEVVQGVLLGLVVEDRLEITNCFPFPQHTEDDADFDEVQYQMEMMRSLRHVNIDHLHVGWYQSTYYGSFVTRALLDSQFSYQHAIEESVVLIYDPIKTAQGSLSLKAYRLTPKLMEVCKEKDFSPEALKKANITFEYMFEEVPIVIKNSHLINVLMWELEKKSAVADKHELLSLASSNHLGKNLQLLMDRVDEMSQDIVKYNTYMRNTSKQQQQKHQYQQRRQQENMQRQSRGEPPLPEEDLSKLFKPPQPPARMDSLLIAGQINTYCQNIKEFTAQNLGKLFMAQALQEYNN
compound,measurement,setting,value
O=C(CCl)N1CCCC1c1ccsc1 (centres undefined),log2 ratio of Biotin-Ahx-Ub-VS probe labelling,ALG13,-0.0335
same,log2 ratio of Biotin-Ahx-Ub-VS probe labelling,ATXN3,-1.15 (active)
same,log2 ratio of Biotin-Ahx-Ub-VS probe labelling,BAP1,-3.75 (active)
same,log2 ratio of Biotin-Ahx-Ub-VS probe labelling,EIF3F,0.0507
same,log2 ratio of Biotin-Ahx-Ub-VS probe labelling,EIF3H,0.2
same,log2 ratio of Biotin-Ahx-Ub-VS probe labelling,FAM105A,0.313
same,log2 ratio of Biotin-Ahx-Ub-VS probe labelling,OTUB1,-0.142
same,log2 ratio of Biotin-Ahx-Ub-VS probe labelling,OTUD4,-0.382
same,log2 ratio of Biotin-Ahx-Ub-VS probe labelling,OTUD5,-0.65
